# According to PubChem BioAssay AID540256 (National Center for Advancing Translational Sciences (NCATS), 2011):
# The campaign covered roughly 300,000 compounds. About 3,700 (1.2%) were called active. Another 20% or so got no clear call; they are omitted. The call rests on the fitted dose curve; tested in HEK293 cells. What follows is part of a selection rich in actives, with near analogues and random picks from the rest. Entries that show only a call come without a potency.
# Test: qHTS for Inhibitors of binding or entry into cells for Lassa Virus; further: nearly all actives have a fitted effect of over 50% in size
# Details: Lassa virus pseudotype entry inhibition, cell reporter; series mostly up to 37.9 µM
# Potency means the concentration at half of the fitted maximal effect.
row,Compound,Potency
1,C=CCN(CC=C)S(=O)(=O)c1ccc(C(=O)Nc2nc3c(s2)CCc2ccccc2-3)cc1,3.16 µM (active)
2,O=C1CCc2cc(S(=O)(=O)Nc3ccc(C(F)(F)F)cc3)cc3c2N1CC3,inactive
3,CC(=O)c1c(C)[nH]c(C(=O)N2CCN(S(=O)(=O)c3ccc(F)c(F)c3)CC2)c1C,inactive
4,CC(=NNC(=O)c1ccncc1)c1ccc(Cl)c(Cl)c1,inactive
5,Cc1cc(C)c(-c2n[nH]c3c2C(c2ccccc2F)N(CCO)C3=O)c(O)c1 (centres undefined),inactive
6,O=C(N/N=C/c1ccc(OC(=O)c2ccccc2Cl)cc1)c1ccc(O)cc1,inactive
7,COc1ccc(/C=C2\SC(=O)N(CCC(=O)NC3CCS(=O)(=O)C3)C2=O)cc1 (centres undefined),inactive
8,O=C(O)CCCCc1nc2ccccc2s1,inactive
9,C/C(CC(=O)Nc1cccc(F)c1)=N\NC(=O)C(=O)NC1CCCCC1,inactive
10,CN(O)C(=S)c1ccccc1,6.31 µM (active)
11,OC1CCCN(c2ncnc3c2nnn3Cc2c(F)cccc2Cl)C1 (centres undefined),6.31 µM (active)
12,O=C(Nc1ccccc1F)c1ccc2c(c1)OCO2,inactive
13,O=C(CC1Sc2ccccc2NC1=O)NNc1ccc(Cl)c(Cl)c1 (centres undefined),inactive
14,CC(=O)OC1CCC2(C)C(=CCC3C4CC(=O)N(O)C(=O)C4(C)CCC32)C1 (centres undefined),inactive
15,COc1ccc2c(c1)C(=O)Nc1cc(Cl)ccc1N2,inactive
16,Cc1ccc(NC(=O)N2CCC(c3nc4c(nnn4Cc4c(F)cccc4Cl)c(=O)[nH]3)CC2)cc1,inactive
17,CCN1CCC(N(Cc2ccc(F)cc2)C(=O)Nc2cc(C)ccc2C)CC1,inactive
18,COc1ccccc1C(=O)NC(CCSC)C(=O)N1CCN(C/C=C/c2ccccc2)CC1 (centres undefined),inactive
19,CC(C)Sc1nc(N)nc2c1ncn2C1OC(CO)C(O)C1O (centres undefined),inactive
20,NC1=NOC(=O)C1C1CCCCC1 (centres undefined),inactive
21,S=C(Nc1cccc(Br)c1)N1CCn2cccc2C1c1cccnc1 (centres undefined),7.94 µM (active)
22,CCC(=O)Nc1ccc2nc(SCC(=O)N3CCc4ccccc43)sc2c1,inactive
23,Cc1ccc(-c2cc(C(=O)NC3CCN(Cc4ccccc4)CC3)c3ccccc3n2)cc1,inactive
24,CCCCOc1ccc(C(=O)NCc2ccncc2)cc1,inactive
25,CC(Nc1nc(N2CCCC2)nc2ccccc12)c1ccccc1 (centres undefined),12.6 µM (active)
26,COc1ccc(/C=N/NC(=O)c2cc(-c3cccc(C)c3)nc3ccccc23)cc1O,7.08 µM (active)
27,COc1ccc(-c2cc(=O)oc3cc(OC(C)C(=O)Nc4ccc(CN5CCOCC5)cc4)ccc23)cc1 (centres undefined),inactive

row,Compound,Potency
1,CC1CCC2CCCCC2N1C(=O)c1cc([N+](=O)[O-])cc([N+](=O)[O-])c1 (centres undefined),inactive
2,COc1ccc(-c2csc(NC(=O)c3ccc(N4C(=O)CCC4=O)cc3)n2)cc1OC,inactive
3,S=C(NCC1COc2ccccc2O1)Nc1ccc(Br)cc1 (centres undefined),inactive
4,CC(C(=O)NC1CCCC1)N1CCN(S(=O)(=O)c2ccccc2Cl)CC1 (centres undefined),inactive
5,CC(/C=C/c1ccccc1)=N\NC(=O)C1CC1(C)c1ccccc1 (centres undefined),1.03 µM (active)
6,N/C(=N\OC(=O)Nc1ccc(Cl)c(Cl)c1)c1ncc(C(F)(F)F)cc1Cl,inactive
7,Cc1ccc(C)c(OCCC(=O)OCC(=O)NC(=O)NCc2ccccc2)c1,inactive
8,CCOc1ccc(NC(=O)CSc2nncn2C)cc1,inactive
9,CCOc1ccc(N(Cc2ccccc2)C(=O)c2nc(S(C)(=O)=O)ncc2Cl)cc1,2.51 µM (active)
10,Cc1ccccc1NC(=S)N(CCCN1CCOCC1)Cc1cccs1,inactive
11,COc1ccc(CCNS(=O)(=O)c2cc(-c3cc(C)no3)ccc2C)cc1OC,inactive
12,Cc1cc(C)nc(NC(=O)C(C)N2C(=O)c3ccccc3C2=O)n1 (centres undefined),inactive
13,COc1ccc(C(=O)COC(=O)c2c(C)noc2C)cc1Cl,inactive
14,CCCOc1ccc(C(=O)NCCc2ccccc2)cc1,2.51 µM (active)
15,O=C(NCCCN1CCCC1=O)C(=O)NCC1OCCN1S(=O)(=O)c1ccc(Br)cc1 (centres undefined),inactive
16,O=C(CC(=O)c1cccnc1)c1ccccc1,inactive
17,O=C(Nc1cccc(F)c1)NC1CCCCCCC1,12.6 µM (active)
18,Cc1cc2c(cc3c(SCc4nc(-c5ccccc5)oc4C)nnc(C)n32)o1,inactive
19,COc1ccc(C2NCCCC2c2ccccc2)cc1 (centres undefined),inactive
20,COc1ccc(-c2csc3ncnc(N4CCN(S(=O)(=O)c5ccccc5C#N)CC4)c23)cc1,inactive
21,COc1ccccc1N(C)S(=O)(=O)c1ccc(Cl)c(C(=O)Nc2ccncc2)c1,inactive
22,CN(C)S(=O)(=O)c1ccc(N2CCCC2)c(C(=O)Nc2ccc(Br)cc2F)c1,inactive
23,Cc1ccc(Nc2nc(CSc3nnc(-c4ccncc4)n3-c3ccccc3C)cs2)cc1,8.91 µM (active)
24,Cc1ccc(NC(=O)C(C)OC(=O)C2CC3CCCC(C2)C3=O)cc1S(=O)(=O)N1CCOCC1 (centres undefined),inactive
25,O=c1[nH]c(CN2CCOCC2)nc2cc(Cl)ccc12,inactive
26,Cc1ccccc1NC(=O)Cn1cc(C(=O)C2CC2)c2ccccc21,inactive
27,CC(C)CN1CC(C)C(=O)N(c2ccccc2)C1=S (centres undefined),inactive
